Screening results as filed in PubChem BioAssay.
HCMV inh = qHTS Assay for inhibitors of the human cytomegalovirus (HCMV). hit rate 4.5% among 410,000. activity change, negative = inhibition, % at 57.5 µM. HFF cells, HCMV-luciferase reporter, 72 h; active compounds read low; in the data active means activity change below about -60%; inconclusive means no clear call, values can overlap the other calls; inactive means above about -39%
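Cell-based, HFFs, 1000 cells/well, 16 h 37C; cpds in DMSO + HCMV-luc, MOI 1 PFU/cell; 72 h 37C; OneGlo luminescence after 5 min RT; norm. to buffer vs Salinomycin 10uM.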
Pf growth 48h = Primary qHTS for delayed death inhibitors of the malarial parasite plastid, 48 hour incubation; AID 504832, 2011; P. falciparum luciferase growth in erythrocytes, 48 h; hit rate 5.9% among 310,000; Potency, µM (top dose mostly 28.7 µM), without a hit: at the top dose activity change, negative = inhibition, actives largely listed as inhibitors; further: potency means the concentration at half of the fitted maximal effect
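Luciferase-expressing P. falciparum in infected erythrocytes (2% hematocrit, 0.1% parasitemia final) in RPMI 1640/0.5% Albumax were exposed to compound for 48 hours at 37 C, 5% CO2; growth read as luminescence.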
Pf growth 96h = Primary qHTS for delayed death inhibitors of the malarial parasite plastid, 96 hour incubation | P. falciparum luciferase reporter growth, 96 h | Potency, µM (doses to about 28.7 µM), for inactives: at the highest dose activity change, negative = inhibition, hits mostly inhibitors | hit rate 6.9% among 320,000; further: potency means the concentration at half of the fitted maximal effect
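Erythrocytes infected with luciferase-expressing P. falciparum were dispensed at 2% hematocrit and 0.05% parasitemia (final), then incubated with compounds 96 hours at 37 C in 5% CO2. Luminescence after detection reagent addition reported growth.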
HCV inhibitor = qHTS Assay for Inhibitors of Hepatitis C Virus (HCV); Huh7.5.1 HCVcc-Cre infection, luciferase reporter, 44 h; Potency, µM (series often up to 41.8 µM), for the others: at the top dose activity change, negative = inhibition, most hits filed as inhibitors; hit rate 3.4% among 340,000; AID 651820, 2012; further: potency means the concentration at half of the fitted maximal effect
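Whole-lifecycle infectious HCVcc-Cre system; cells 1,000/well, compound then virus (~0.5 moi) added 4 h after plating, 44 h culture. Luciferase read 15 sec following 15 min substrate incubation, room temp.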
The depositor's hits bear a star; u = inconclusive; x = no result given; [ ] = another dose, or the depositor's remark. An excerpt weighted towards active compounds, which were near 13% of everything screened. Unless noted, the call rests on the fitted dose curve; in most records, active means well fitted inhibition curve with a large enough effect; inconclusive means small, poorly fitted or top-dose-only effect, or another doubt; inactive means no such curve, though single readings can be large or run the other way. On the % scale 0 is the no-effect control and ±100 the full control effect.

SMILES | HCMV inh | Pf growth 48h | Pf growth 96h | HCV inhibitor
Cc1cccc(Cn2c(SCc3ccc(C(=O)NCc4cccs4)cc3)nc3cccnc32)c1 | -35 | x | x | x
COc1ccccc1-c1nc2c(c(SCC(=O)N3CCCCC3)n1)Cc1c(CO)cnc(C)c1O2 | u | 10µM* | 1.7µM* | u
O=C(Nc1ccc(S(=O)(=O)N2CCc3ccccc32)cc1)c1ccco1 | -81* | u | u | 8.9µM*
CC1=C/C(=C(\c2cc(C)c(O)c(Br)c2)c2ccccc2S(=O)(=O)O)C=C(Br)C1=O | 0 | u | 10µM* | 12%
COc1cc(C)c(CN2CC=C(c3ccc(F)cc3)CC2)cc1C | -28 | 40% | 12µM* | -16%
CCOC(=O)c1c(CN2CCCCC2)oc2ccc(OC)cc12 | -8 | 4% | u | -17%
CCN(CC)c1ccc2cc(-c3nc(-c4cccs4)no3)c(=O)oc2c1 | -10 | x | x | x
Cc1ccc(C(C)C)c(OCc2ccc(C(=O)Nc3ccc(S(N)(=O)=O)cc3C)o2)c1 | -18 | x | x | x
N=c1c(C(=O)NCc2ccco2)cc2c(=O)n3ccccc3nc2n1Cc1ccc(Cl)cc1 | 19 | 10µM* | 2.3µM* | 5µM*
COC(=O)Cn1cc(/C=N/NC(=O)COc2cccc3cccnc23)c2ccccc21 | -70* | -5% | 3% | 2%
CCOC(=O)C(NC(=O)NCc1ccc(OC)cc1)(OCC)C(F)(F)F (stereo unspecified) | -25 | -7% | 9.3µM* | -22%
Cc1ccc(NC(=O)N2CCC(c3nc4c(nnn4Cc4cccc(Cl)c4)c(=O)[nH]3)CC2)cc1 | 24 | 13µM* | 0.029µM* | -9%
Cc1ccc(NC(=O)CCS(=O)(=O)c2cc3[nH]c(=O)c(=O)[nH]c3cc2C)cc1 | u | 6% | 4.1µM* | 10%
Cc1ccc(C(C(=O)NCC2CCCO2)N(Cc2ccccc2)C(=O)c2ccc(-c3ccccc3)[nH]2)o1 (stereo unspecified) | u | 8.3µM* | u | u
CCOC(=O)C1CCN(C(c2ccccc2OC)c2c(O)cc(C)n(CCOC)c2=O)CC1 (stereo unspecified) | 5 | x | x | x
COc1cccc(CNC(=O)C2CCN(S(=O)(=O)c3cn(C)cn3)CC2)c1 | -16 | x | x | x
CC1=C(C(=O)Nc2ccc(Cl)cc2)C(c2ccc(C(F)(F)F)cc2)n2nnnc2N1 (stereo unspecified) | -10 | x | x | x
OC(COc1ccc2cc(Br)ccc2c1)CN1CCN(c2ccccn2)CC1 (stereo unspecified) | 44 | u | 9% | u
Cc1ccc(NC(=S)NC2CC3CCCC(C2)N3Cc2cccs2)cc1 (stereo unspecified) | -36 | u | -26% | u
CC(C)(C)n1nc(C2CC2)cc1NC(=O)Nc1ccccc1 | 12 | x | x | x
O=C(C=Cc1cccs1)c1cccs1 | u | x | x | -20%
CCN(C(=O)Cn1cc(C(=O)c2ccc(F)cc2)c(=O)c2ccc(C)nc21)c1cccc(C)c1 | -33 | x | x | x
O=C(O)CCn1ccc2cc(S(=O)(=O)N3CCCCC3)ccc21 | -4 | x | x | x
Cc1nnc(N2CCCC(C(=O)NCc3ccc(OC(C)C)cc3)C2)c2nn(-c3ccccc3)c(C)c12 (stereo unspecified) | -66* | -11% | -1% | u
CC(NC(=O)CSC1=NCCS1)c1ccccc1 (stereo unspecified) | -76* | 15% | -18% | 6%
SMILES | HCMV inh | Pf growth 48h | Pf growth 96h | HCV inhibitor
CC1CCCCN1Cc1c(O)ccc2c(=O)c(-c3ccc(Cl)cc3)coc12 (stereo unspecified) | 15 | 10µM* | 45% | u
Cc1c(C(=O)Nc2ccc(F)cc2)nnn1-c1cccc(C(F)(F)F)c1 | -88* | 31% | 3% | u
CCOC(=O)C1(Cc2cccc(F)c2)CCN(Cc2ccon2)CC1 | -38 | 10% | u | 7%
C=CCC[C@H](Cc1ccc(F)cc1)C(=O)OC[C@@H](NC(=O)[C@@H](CC=C)CC(=O)N(CCO)Cc1ccccc1)C(C)(C)C | 11 | x | x | 3.2µM*
Oc1ccc(Cl)cc1Cc1ccccc1 | 0 | 11µM* | 7.6µM* | -23%
COc1ccc(C(=O)Nc2ccccc2NC(=O)c2ccco2)cc1OC | 22 | 5% | 1%[5.75 µM] | -4%
CC1(c2nnc(-c3ccncc3)o2)CC(c2ccc(Cl)cc2)=NO1 (stereo unspecified) | -27 | x | x | 11µM*
O=C(NCCNc1ccc(Cl)cc1[N+](=O)[O-])c1ccccc1F | -39 | 10% | u | -10%
CCc1sc(C(=O)NCCc2ccc(S(N)(=O)=O)cc2)cc1C | 12 | 2% | -3% | u
Clc1ccc(-c2nc3c4ccccc4ccn3c2Cc2ccsc2)cc1 | 60 | x | x | x
NS(=O)(=O)c1ccc(CCNc2nn3c(-c4cccc(OC(F)(F)F)c4)cnc3s2)cc1 | -98* | x | x | x
O=C(Nc1cccc(Cl)c1)Nc1cccc(C(=O)O)c1 | 61 | 289% | 308% | 14%
COc1ccc(N2CCN(c3nc4ccc(C(=O)c5ccccc5)cc4n4cnnc34)CC2)cc1 | 0 | x | x | x
CCc1cccc(C)c1NC(=O)Cn1ncc2c3ccccc3n(Cc3ccccc3)c2c1=O | -4 | x | x | x
C[C@@]12C(=O)N(c3cccc(F)c3)C(=O)N1[C@@H]1c3ccccc3OC[C@@H]1[C@H]2c1ccccc1 | -101* | x | x | u
Cc1nn(C(=O)COc2ccccc2Br)c(C)c1Sc1ccccc1 | 11 | x | x | x
Cc1ccc(Cl)cc1N1CCN(C(=O)c2ccc(C)c(-n3c(C)nc4cccnc43)c2)CC1 | 0 | x | x | x
COc1ccccc1N1CCN(CCCCN2C(=O)C3CCCN3C2=O)CC1 (stereo unspecified) | 17 | x | x | 12%
CCOC(=O)c1nnn2c1nc(N1CCCCC1)c1ccccc12 | -19 | u | u | -27%
CCc1ccc(C(=O)COC(=O)c2cncc(Br)c2)cc1 | -37 | 17µM* | 52% | -20%
Cc1ccc2nc(/C(C#N)=C/c3ccc(-c4cccc([N+](=O)[O-])c4)o3)[nH]c2c1 | -62* | u | u | -27%
CSCc1c(C(=O)N2CCCc3ccccc32)oc2ccccc12 | -13 | 12µM* | -53% | u
Cc1ccc2oc(C(=O)NCC(c3ccc(Cl)cc3)N3CCOCC3)c(C)c2c1 (stereo unspecified) | -3 | x | x | x
CCOc1ccccc1NC(=O)c1cc(SC)ccc1Cl | -27 | -10% | 14% | 22µM*
